From PubChem BioAssay AID1963320 (National Center for Advancing Translational Sciences (NCATS), 2024)
In all, about 1,300 compounds went through this assay and about 560 (43%) were called active. Roughly 39% stayed inconclusive and do not appear here. The set was probably picked from earlier hits. Not all results are given here. Unmarked numbers belong to inactive results. Calls follow the shape of the dose curve; as a rule, active = well fitted inhibition curve with a large enough effect; inconclusive = small, poorly fitted or top-dose-only effect; inactive = flat fitted curve, though single readings scatter.

molecular target: Luciferin 4-monooxygenase (Photinus pyralis) (UniProt P08659); assay: Firefly luciferase (FLuc-C-HiBiT) enzymatic inhibition screen - Functional assay; conditions: purified FLuc-C-HiBiT enzyme, luciferin luminescence; series mostly up to 32.7 µM; activity change, negative = inhibition: at the top concentration
Sequence (P08659 whole entry, looked up): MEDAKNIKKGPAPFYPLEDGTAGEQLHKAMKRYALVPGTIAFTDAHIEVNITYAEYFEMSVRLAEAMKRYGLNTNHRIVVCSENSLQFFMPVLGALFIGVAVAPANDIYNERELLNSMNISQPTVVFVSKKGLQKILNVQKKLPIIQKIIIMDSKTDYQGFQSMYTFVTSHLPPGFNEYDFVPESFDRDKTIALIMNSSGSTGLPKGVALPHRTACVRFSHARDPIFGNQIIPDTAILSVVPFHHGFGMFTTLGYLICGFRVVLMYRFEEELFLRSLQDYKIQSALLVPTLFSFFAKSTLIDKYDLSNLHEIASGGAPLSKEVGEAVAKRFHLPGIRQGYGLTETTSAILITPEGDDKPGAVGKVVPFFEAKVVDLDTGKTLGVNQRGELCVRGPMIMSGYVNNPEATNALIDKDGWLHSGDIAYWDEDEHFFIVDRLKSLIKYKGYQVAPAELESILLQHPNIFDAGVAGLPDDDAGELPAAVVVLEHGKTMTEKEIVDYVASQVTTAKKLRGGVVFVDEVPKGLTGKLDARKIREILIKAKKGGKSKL
Description: PI: James Inglese Ph.D. National Center for Advancing Translational Sciences (NCATS), National Institute of Health (NIH), Maryland Discovery and optimization of novel protein-binding ligands underlies many of the methods and applications of biology, drug discovery, clinical diagnostics, and environmental toxicology. Assays for detecting the interaction of, for example, a molecule with a macromolecular target also referred to here as the target of interest (TOI) is dependent on a compatible output technology. Depending on the nature and knowledge surrounding the TOI, whether a receptor, enzyme, regulatory subunit or scaffold, or a sequence-defined nucleic acid folded into a complex tertiary structure, assay strategies can vary widely. Here we exploit ligand-biased changes in the structural dynamics of the target protein to control reporter alpha complementation allowing a non-competitive, non-functional, non-separation measure of ligand-target interaction. […] Secondly, we show the specificity and sensitivity of the SDR for the Abelson tyrosine kinase (ABL1) compared to the serine/threonine protein kinase A, using an enriched chemical library of 128 compounds selected, in part, for activity annotated with ABL1 kinase activity using the Pharos database (3). References: (1) A. S. Dixon et al., NanoLuc Complementation Reporter Optimized for Accurate Measurement of Protein Interactions in Cells. ACS Chem Biol 11, 400-408 (2016). […] Chemistry & Biology, 19, 1060 - 1072 (2012). (3) K. J. Kelleher et al., Pharos 2023: an integrated resource for the understudied human proteome. Nucleic Acids Res 51, D1405-D1416 (2023).
1. Reagent. Dispense 4 uL FLuc-C-HiBiT enzyme-buffer solution per well at a final enzyme concentration of 10 nM with or without 10 uM ATP into columns 2-48 of white, solid bottom medium bind 1536-well plates (Greiner Bio-One) by BioRaptr 2. Dispense respective buffer without enzyme at 4 uL/well in column 1 of assay plates. 2. Compounds. Library compounds and PTC124 control added at 23 nL per well, transfer by Pin Tool. 3. Incubation. Incubate enzyme and compounds at room temperature for >30 min, protect from light. 4a. Reagent. (Functional assay) Add 3 uL of D-luciferin substrate at final (KM) concentration of 10 uM/well of assay plates for FLuc enzymatic assay, in the presence of ATP. 5. Incubation. Incubate enzyme and substrate or detection reagent at room temperature for 5-10 min, protect from light. 6a. Detector. Functional assay measured using CCD-based camera (ViewLux) with settings as follows: Exposure, 10 sec; Gain, High; Speed, Slow; Binning, 2X. REFERENCES: Inglese J, Shamu CE and Guy RK, Reporting data from high throughput screening of small molecule libraries, Nature Chemical Biology, 2007, 3(8): 438-441. doi.org/10.1038/nchembio0807-438.
% is scaled to controls: 0 for no effect and ±100 for the full control effect; potency is read from the fitted curve at half-maximal effect.
Also: nearly all actives have a fitted effect of over 70% in size.

Row | Structure (SMILES) | Potency | activity change, negative = inhibition [%]
1 | Cc1c(NC(=O)C(C)(C)C)cccc1-c1nc2ccccc2s1 | 5.56 µM (active) | 
2 | Cc1nn(-c2ccc(C(C)C)cc2)c(C)c1[C@@H]1C=C[C@@H](NC(=O)CC2(CC(=O)O)CCCC2)C1 |  | -6.39
3 | Fc1ccc(Nc2nc(-c3ccccc3F)no2)cc1 | 9.89 µM (active) | 
4 | Cc1ccc(Cl)cc1-n1ncc2c(N3CCC(C(N)=O)CC3)ncnc21 |  | 0.685
5 | Cc1cccc(-c2cccc(NC(=O)C3CCCN(C(=O)CC(F)(F)F)C3)c2)c1 (configuration not stated) |  | -6.66
6 | Cc1ccc(-c2nc(C(=O)N3CCN(c4ccccn4)CC3)no2)cc1 | 7.85 µM (active) | 
7 | COc1ccc(CC(=O)Nc2ccc(-c3nc4ccccc4s3)c(C)c2)cc1 |  | -2.67
8 | COc1ccc(-c2nc3ccccc3s2)cc1NC(=O)COc1ccccc1C |  | -15.5
9 | COc1ccc(-c2ncc3c(n2)OCCN(CC2CC2)C3=O)cc1 | 8.05 µM (active) | 
10 | Cc1ccc(C(=O)Nc2ccc(-c3nc4ccccc4s3)c(O)c2)cc1 |  | 4.13
11 | OCC1CCCN(c2ncnc3c2cnn3-c2ccccc2)C1 (configuration not stated) | 0.394 µM (active) | 
12 | COc1ccc(C(=O)Nc2onc3c2CCCC3)cc1 | 1.97 µM (active) | 
13 | CCNC(=O)C1C(c2cccc(NC(=O)c3ccc(OC)cc3)c2)OC(=O)N1Cc1ccc(C)cc1 (configuration not stated) | 3.94 µM (active) | 
14 | CC(=O)NC1(C)CN(Cc2ccc(-c3ccc4c(ccn4C)c3)s2)C1 | 2.86 µM (active) | 
15 | CN(CCc1cn[nH]c1)c1ccc(-c2nc(-c3ccccc3F)no2)cn1 | 3.13 µM (active) | 
16 | O=C(/C=C/c1ccccc1)Nc1cc(-c2nc3cc(Cl)ccc3o2)ccc1Cl |  | -5.86
17 | COc1ccccc1OC1(C(=O)O)CCN(c2ncnc3nc[nH]c23)CC1 |  | 2.15
18 | Cc1cc(C)n(CCC(=O)N2CCC(Cc3noc(C4CC4)n3)C2)n1 (configuration not stated) |  | 4.01
19 | O=C(NCc1ccc(F)c(Cl)c1)C1CCN(C(=O)c2ncn3c2COC(c2ccccc2)C3)CC1 (configuration not stated) | 3.51 µM (active) | 

Row | Structure (SMILES) | Potency | activity change, negative = inhibition [%]
20 | O=C(NCc1ccccc1)C1CCN(C(=O)c2ncn3c2COC(c2ccccc2)C3)CC1 (configuration not stated) | 2.21 µM (active) | 
21 | O=C([C@@H]1C[C@@H](O)[C@H](O)[C@@H]2NC(=S)N(c3ccc(OC(F)(F)F)cc3)[C@@H]21)N1CCCCC1 |  | -13
22 | COc1cccc(-c2nc3ccc(-c4ccc5c(c4)OCO5)cc3o2)c1OC | 2.48 µM (active) | 
23 | O=C(NCC1CC1)C1CCN(C(=O)c2ncn3c2COC(c2ccccc2)C3)CC1 (configuration not stated) | 7 µM (active) | 
24 | CN1CCN(C[C@@H]2CN(C(=O)CCCc3ccccc3)C[C@@H]2CO)CC1 |  | 1.79
25 | O=C(CSc1ccc(F)cc1)Nc1ccccc1-c1nc2ccccc2s1 |  | -5.95
26 | Oc1ccc(-c2nc(C3CC3)nc3c2CCN(Cc2cccc(F)c2)CC3)cc1 |  | -2.1
27 | CCN(c1ncnc2c1cnn2-c1ccc(C)cc1)C1CCCCC1 | 0.881 µM (active) | 
28 | CCC(CC)c1nn2cc(-c3ccccc3)nc2s1 | 0.881 µM (active) | 
29 | CCOC(=O)C1CCN(C(=O)c2cccc3c2CCN3C(=O)Nc2ccccc2)CC1 | 1.76 µM (active) | 
30 | COc1ccc(C)cc1NC(=O)Nc1cccc(-c2ccc(N3CCCCC3)nn2)c1 | 1.11 µM (active) | 
31 | CC(C)C(=O)Nc1cc(-c2nc3ccccc3s2)ccc1Cl |  | 3.21
32 | O=C(Nc1ccccc1)c1nc2c(o1)CCN(Cc1cccc(Cl)c1)CC2 | 10.1 µM (active) | 
33 | CC(=O)Nc1ccc(NC(=O)CCCc2nc(-c3ccc(C(C)(C)C)cc3)no2)cc1 | 4.95 µM (active) | 
34 | Cc1ccc(CSc2nc3cccnc3n2Cc2ccc(C(=O)NC3CC3)cc2)cc1 | 0.394 µM (active) | 
35 | OCCN1CCN(c2nc(N3CCCCC3)c3cnn(-c4ccc(Cl)cc4)c3n2)CC1 |  | 0.975
36 | Cc1cccc(C(=O)Nc2ccc(-c3nc4ccccc4s3)c(C)c2)c1 | 9.89 µM (active) | 
37 | O=C(Nc1nc2c(s1)CCCC2)c1ccccc1F | 0.556 µM (active) | 
